# Compounds with a hit are over-represented: about 1.4% of the library has one in this group of screens.
# GC-A act – GC-A stimulated cGMP production enhancers – HEK293 GC-A cells, cGMP TR-FRET, EC30 ANP, primary screen; Atrial natriuretic peptide receptor 1 (Homo sapiens), P16066; 0% at EC30 ANP, 100% saturating ANP; activation, % at 10 µM; actives 0.14% (n = 370,000); in the data active = activation above about 40%
# FAS TE block – FAS thioesterase domain inhibitors, primary screen, biochemical, fluorescence intensity, uHTS. recombinant FAS-TE, OMFH fluorogenic substrate, fluorescence endpoint. Fatty acid synthase (Homo sapiens), P49327. inhibition, % at 15 µM. actives 0.67% (n = 360,000). AID 602261, 2012;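 active = compounds whose normalised, plate-corrected inhibition of enzyme fluorescence in the single-dose primary screen is 50% or more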;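 note: 0% = DMSO with enzyme and 100% = substrate without enzyme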
# A3A deaminase – APOBEC3A ssDNA deaminase inhibitors, primary screen, selectivity assay for APOBEC3G inhibitor project, biochemical, FAM/TAMRA oligo cleavage fluorescence; DNA dC->dU-editing enzyme APOBEC-3A (Homo sapiens), P31941; recombinant A3A, FAM/TAMRA ssDNA deamination fluorescence; inhibition, % at 20 µM; actives 0.41% (n = 330,000); AID 493011, 2011;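 active = at least 40% inhibition at 20 µM here, with at most 30% in a related deaminase screen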;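 note: plate controls were A3A with DMSO for no effect and wells lacking A3A enzyme for full effect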
# Target sequence (P31941 whole entry, looked up): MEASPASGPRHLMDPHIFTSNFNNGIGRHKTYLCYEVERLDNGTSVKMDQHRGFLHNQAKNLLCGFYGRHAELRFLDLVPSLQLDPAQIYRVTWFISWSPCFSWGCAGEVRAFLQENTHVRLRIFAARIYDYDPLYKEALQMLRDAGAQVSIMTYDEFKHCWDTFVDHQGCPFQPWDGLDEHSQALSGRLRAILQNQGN
# APOBEC3G inh – APOBEC3G DNA deaminase inhibitors, primary screen, biochemical, fluorescence, single-stranded DNA substrate, uHTS. inhibition, % at 20 µM. recombinant A3G, ssDNA deamination FAM/TAMRA fluorescence. DNA dC->dU-editing enzyme APOBEC-3G (Homo sapiens), Q9HC16. actives 0.28% (n = 330,000);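 active = inhibition of at least 40% at 20 µM, with no more than 30% in the related APOBEC3A deaminase screen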;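 note: plate controls were DMSO wells with A3G for no effect and wells lacking A3G enzyme for full effect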
# Target sequence (Q9HC16 whole entry, looked up): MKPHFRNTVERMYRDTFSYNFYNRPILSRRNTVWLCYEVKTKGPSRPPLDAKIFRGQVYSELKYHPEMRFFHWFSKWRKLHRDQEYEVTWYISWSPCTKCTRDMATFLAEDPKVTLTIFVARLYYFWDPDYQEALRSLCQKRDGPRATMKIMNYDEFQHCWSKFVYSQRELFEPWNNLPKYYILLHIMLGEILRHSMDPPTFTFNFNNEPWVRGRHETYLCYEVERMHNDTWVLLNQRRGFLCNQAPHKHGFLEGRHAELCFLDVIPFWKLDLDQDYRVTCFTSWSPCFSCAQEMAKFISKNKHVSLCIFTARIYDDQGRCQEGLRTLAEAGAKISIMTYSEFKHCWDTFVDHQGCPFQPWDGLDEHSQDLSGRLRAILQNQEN
# GC-B act – human GC-B receptor activators, primary screen, HEK293 GC-B cells, cGMP TR-FRET, EC30 CNP; Atrial natriuretic peptide receptor 2 (Homo sapiens), P20594; 0% at EC30 CNP, 100% saturating CNP; activation, % at 10 µM; actives 0.11% (n = 370,000); AID 1920062, 2024;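 active = activation at 10 µM reaching about 35% in either raw or pattern-adjusted values, limit read from the data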
# FAS-TE inh conf – FAS thioesterase domain inhibitors, confirmation, biochemical, fluorescence intensity, single concentration; shares compounds with FAS TE block; recombinant FAS-TE, OMFH fluorogenic substrate; actives 45% (n = 2,300); inhibition, % at 15 µM;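 active = compounds inhibiting the enzyme by at least 50% at 15 µM in any one of the replicates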;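 note: 0% = enzyme with DMSO only and 100% = wells lacking enzyme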
# An asterisk follows results filed as active; · = not tested or not shown.
SMILES,GC-A act,FAS TE block,A3A deaminase,APOBEC3G inh,GC-B act,FAS-TE inh conf
Cc1nn(-c2ccccc2)c2sc(C(=O)N3CCN(C(c4ccccc4)c4ccc(Cl)cc4)CC3)cc12 (stereo not drawn),-10,·,·,·,-10,·
CCOC(=O)N1CCN(C(=O)CSCC(=O)Nc2nc(-c3ccc(OC)cc3)cs2)CC1,-2,-12,-2,-1,2,·
Cc1ccccc1N(CC(=O)NCc1ccc2c(c1)OCO2)C(=O)C1CSC(=O)C1 (stereo not drawn),2,69*,-1,-7,6,67*
O=C(COC(=O)c1cc([N+](=O)[O-])ccc1N1CCOCC1)Nc1c(Cl)cccc1Cl,4,67*,3,-11,0,75*
COc1cc(S(=O)(=O)Nc2ccc(C)cc2)ccc1N=Cc1c(C)[nH]n(-c2ccccc2)c1=O,-19,55*,0,38,0,40
O=C(NC1CCCC1)C(c1c[nH]c2ccccc12)N(C(=O)Cn1nnc(-c2ccc(Cl)cc2)n1)c1ccccc1 (stereo not drawn),-9,64*,0,-6,0,30
Cc1nc(N2CCN(S(=O)(=O)c3ccccc3C#N)CC2)c2c(-c3cccs3)csc2n1,-10,51*,1,-2,-8,30
Cc1ccc(/C=N/NC(=O)CSc2nc3ccccc3c(=O)n2-c2ccccc2C)s1,-15,51*,0,2,0,21
Cn1c(-c2ccc(F)cc2)cnc1NCc1cccc([N+](=O)[O-])c1,-4,76*,-2,7,-4,78*
Cc1cc2c(c(=O)o1)[C@@]1(C(=O)N(C)c3ccccc31)C1=C(CC(C)(C)CC1=O)O2,2,·,·,·,5,·
COC(=O)c1ccc2c(c1)nc(C)n2CCO,0,-10,-4,-4,3,·
COc1ccc([N+](=O)[O-])cc1NC(=O)C(C)OC(=O)/C=C/c1ccco1 (stereo not drawn),1,62*,2,-4,-1,59*
CC1(C)CC(=O)C=C(c2ccc(COC(=O)c3ccc(-c4ccccc4)cc3)cc2)C1=O,1,31,·,·,1,·
CCOC1=C2[C@H](c3ccc(C)cc3)N(S(=O)(=O)c3ccc(C)cc3)C[C@H]2n2c(=O)n(-c3ccccc3)c(=O)n2C1,-3,26,·,·,4,·
O=C(NCc1cccc(Cl)c1)O[C@H]1CC[C@@]23CCCN2C(=O)CCC[C@H]3C1,-5,·,·,·,3,·
Cc1c([N+](=O)[O-])cnc(Sc2ccccc2)c1[N+](=O)[O-],2,60*,1,0,2,9
COc1ccc([N+](=O)[O-])cc1C(=O)Nc1ccc(Cc2ccncc2)cc1,4,60*,1,-2,3,54*
COc1ccc(C(=O)N2CCN(CCc3ccccc3)CC2)cc1[N+](=O)[O-],1,87*,-4,-9,2,90*
O=C(O)CCN1C(=O)/C(=C2\C(=O)N(Cc3ccccc3Cl)c3ccccc32)SC1=S,-5,1,-1,-1,-1,·
COc1ccc(Cl)cc1-c1cc(C(=O)NCc2cccc(Cl)c2)[nH]n1,26,51*,·,·,23,51*
N/C(=N\OC(=O)CCC1CCCCC1)c1cccc([N+](=O)[O-])c1,·,67*,3,0,·,66*
Oc1ccc(Cl)cc1Sc1cc(Cl)ccc1O,4,88*,·,·,1,98*
Cc1ccc(NC(=O)[C@@H]2CC(=O)O[C@@H]2c2ccccc2)c(C)c1,4,·,·,·,7,·
Cc1ccc2nc(NC(=O)C3CCN(S(=O)(=O)c4cccs4)CC3)sc2c1,5,68*,-9,-10,-7,30
Cc1nnc(SCC(=O)Nc2cccc(S(=O)(=O)NC3=NCCCCC3)c2)n1Cc1ccccc1,1,-8,-2,-12,3,·
SMILES,GC-A act,FAS TE block,A3A deaminase,APOBEC3G inh,GC-B act,FAS-TE inh conf
CCCCC(=O)N/N=C/c1cc([N+](=O)[O-])ccc1N1CCOCC1,6,66*,0,-7,-3,74*
O=C(NC(=S)N1CCN(C(c2ccccc2)c2ccccc2)CC1)c1ccc(S(=O)(=O)N2CCOCC2)cc1,0,56*,-2,-11,-1,24
COc1cccc(C(=O)N[C@H](C(=O)N2CCC[C@H]2C(=O)NC2CCCC2)c2ccccc2)c1,-2,·,·,·,1,·
CCCSc1ccc([C@H]2N[C@@](Cc3ccccc3)(C(=O)OC)[C@H]3C(=O)N(CC)C(=O)[C@@H]23)cc1,-4,30,-5,-5,-1,·
N#Cc1ccc(OC[C@@H](O)CN2CCC(C(O)(c3ccccc3)c3ccccc3)CC2)cc1F,-18,·,·,·,-16,·
CCN(C[C@H]1N[C@@](Cc2ccccc2)(C(=O)OC)[C@H]2C(=O)N(Cc3ccccc3)C(=O)[C@@H]12)C(=O)Nc1ccc(C(F)(F)F)cc1,-2,62*,-7,-7,9,17
CCOC1=C2CN(S(=O)(=O)c3ccc(C)cc3)[C@@H](c3ccc(CC)cc3)C[C@H]2[C@H]2C(=O)N(c3ccccc3)C(=O)[C@H]2C1,2,72*,·,·,-6,31
COC(=O)[C@]12C[C@H](CC(=O)NCc3ccccc3)C(=O)N(Cc3cccc4ccccc34)C1=C[C@H](C(C)(C)C)O[C@@H]2C,-5,·,·,·,-7,·
O=C(CN1CCc2onc(-c3ccc(-n4cc(COc5ccc([N+](=O)[O-])cc5)nn4)cc3)c2C1=O)N1CCOCC1,3,·,·,·,-8,·
Cc1ccc(NC(=O)/C(=C\c2ccccc2)NC(=O)/C=C/c2ccccc2)cc1,-6,73*,-3,-3,9,2

# Screens deposited in PubChem BioAssay by Sanford-Burnham Center for Chemical Genomics.
